Compound activity (PubChem BioAssay)
Rab9 promoter act = activators of Rab9 promoter | AID 485297 | Potency, µM (top dose mostly 9.22 µM), usual class: activators | Huh7 Rab9 promoter-luciferase reporter, luminescence, 24 h | 2.8% of 320,000 active; also: nearly all actives have a fitted effect of over 60% in size
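Steps: seed 1500 Huh7 Rab9-luc cells per well, rest 2 h at 37 °C; add compound in DMSO; incubate 24 h; add luciferase reagent, 10 min ambient; read luminescence.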
ELG1 genotoxic = inducers of genotoxicity in HEK293T ELG1-luciferase cells | HEK293T ELG1-luciferase reporter, luminescence, 16 h | Potency, µM (series often up to 46 µM), usual class: activators | 1.3% of 330,000 active; also: nearly all actives have a fitted effect of over 60% in size
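Luminescence read-out: rising ELG1-luciferase signal, reflecting elevated ELG1 protein under genetic stress, flags genotoxic compounds. Cells were treated for 16 hr at 37 °C before ONE-Glo detection.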
SMN2 splice enh = SMN2 splice variant enhancement; HEK293 SMN2-luciferase splicing reporter, luminescence, 30-36 h; Potency, µM (doses to about 46.1 µM), hits mostly activators; 2.8% of 210,000 active; also: nearly all actives have a fitted effect of over 55% in size
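HEK293 cells carry an SMN2 minigene-luciferase reporter in which exon 7 inclusion puts luciferase in frame. Cells were seeded at 2000 cells/well, attached for 10-12 hours, then exposed to compounds for 30-36 hours at 37C before ONE-Glo luminescence.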
NPC1 prom act = NPC1 promoter activation; Huh7 NPC1 promoter luciferase reporter, 24 h; Potency, µM (doses to about 9.22 µM), most hits filed as activators; 2.4% of 320,000 active; AID 485313; also: nearly all actives have a fitted effect of over 60% in size
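Huh7 reporter cells (NPC1 promoter driving luciferase) are dosed with compound for 24 h at 37 °C, 5% CO2; luciferase detection reagent is then added and luminescence measured after 10 min at ambient temperature.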
FLuc modulator = inhibits or activates purified firefly luciferase, miR-21 counter-screen; purified FLuc, Km substrates, luminescence inhibition; Potency, µM (series often up to 57.5 µM), most hits filed as inhibitors; 6.9% of 360,000 active; also: nearly all actives have a fitted effect of over 55% in size
Target sequence (P08659 whole entry, looked up): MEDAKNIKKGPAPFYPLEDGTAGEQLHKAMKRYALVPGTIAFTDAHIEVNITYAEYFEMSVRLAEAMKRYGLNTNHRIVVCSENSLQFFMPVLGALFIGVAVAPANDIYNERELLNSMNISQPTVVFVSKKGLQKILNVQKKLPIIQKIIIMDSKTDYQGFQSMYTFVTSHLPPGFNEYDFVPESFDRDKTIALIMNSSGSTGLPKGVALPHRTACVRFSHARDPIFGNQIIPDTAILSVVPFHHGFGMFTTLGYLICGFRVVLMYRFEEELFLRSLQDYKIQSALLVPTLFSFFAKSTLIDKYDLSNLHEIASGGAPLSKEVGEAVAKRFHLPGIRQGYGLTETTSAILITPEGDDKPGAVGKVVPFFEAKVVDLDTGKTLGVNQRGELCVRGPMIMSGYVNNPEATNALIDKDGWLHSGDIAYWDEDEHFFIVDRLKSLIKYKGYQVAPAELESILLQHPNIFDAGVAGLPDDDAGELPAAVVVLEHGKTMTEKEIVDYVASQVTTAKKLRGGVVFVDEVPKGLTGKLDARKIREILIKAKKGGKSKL
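Biochemical qHTS of compounds, final roughly 60 µM downward over six points, against 10 nM purified firefly luciferase using Km concentrations of substrates (10 uM D-luciferin, 10 uM ATP) in Tris acetate pH 7.5 buffer; luminescence output.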
Each line names hits and unclear results; the compound was inactive in the other large screens. Rows were chosen to be rich in hits. Some 7.5% of all compounds tested hit in one or more screens of this group. Calls follow the shape of the dose curve; as a rule, active = well fitted curve in the direction sought with a large enough effect; inconclusive = small, poorly fitted or top-dose-only effect, or another doubt; inactive = no such curve, though single readings can be large; an effect the other way counts as inactive or inconclusive.

O=C(O)COc1ccccc1/C=N/NC(=O)CNC(=O)c1ccco1	none (no result: SMN2 splice enh)
CC(C)(C)NC(=O)C(c1ccccn1)N(C(=O)c1csnn1)C1CCCCC1 (configuration not stated)	none
O=C(Nc1cccc2nsnc12)c1ccc2c(c1)OCO2	Rab9 promoter act inconclusive, NPC1 prom act inconclusive, FLuc modulator 16.9µM
O=Cc1cn(-c2ccccc2)nc1-c1ccncc1	SMN2 splice enh inconclusive
COc1ccc(C(c2nnnn2C2CCCC2)N2CCC(C)CC2)cc1 (configuration not stated)	none
CCOC(=O)CSc1nc2ccc(NC(C)=O)cc2s1	FLuc modulator inconclusive (no result: SMN2 splice enh)
Fc1ccccc1-n1cn[nH]c1=S	Rab9 promoter act inconclusive
CCOc1ccccc1NC(=O)CN(c1ccc(C)cc1)S(=O)(=O)c1c(C)noc1C	none
CC(C)(C)c1ccc(C(=O)NCCCNC(=O)c2ccco2)cc1	FLuc modulator 15µM (no result: SMN2 splice enh)
Brc1ccc(-c2noc(COc3ccc4ccccc4c3)n2)o1	none
CC(C)Cc1nnc(NC(=O)CCC(=O)NC2CCCCCCC2)s1	none (no result: SMN2 splice enh)
Brc1ccc2nc(N3CCN(c4ccccc4)CC3)sc2c1	Rab9 promoter act 1µM, ELG1 genotoxic 2.3µM, SMN2 splice enh 3.2µM, NPC1 prom act 1.8µM, FLuc modulator inconclusive
CCCc1cc(C(=O)Nc2ccc(CC)cc2)no1	Rab9 promoter act 1.6µM, ELG1 genotoxic inconclusive, NPC1 prom act 3.2µM, FLuc modulator 4.8µM (no result: SMN2 splice enh)
CC(C)(C)C(=O)OCc1nc(-c2ccc(F)cc2)cs1	Rab9 promoter act 2.5µM, NPC1 prom act inconclusive, FLuc modulator 1.3µM (no result: SMN2 splice enh)
COc1ccccc1N1CCN(/N=C\c2ccccc2)CC1	Rab9 promoter act inconclusive, ELG1 genotoxic inconclusive, NPC1 prom act inconclusive, FLuc modulator 15.1µM (no result: SMN2 splice enh)
N/C(=N\OC(=O)c1cccc(F)c1)c1ccccc1	ELG1 genotoxic inconclusive, FLuc modulator 0.675µM
O=C(c1cc2nc(-c3ccco3)cc(C(F)(F)F)n2n1)N1CCc2ccccc2C1	none
O=C(NC(=S)Nc1ccc(N2CCOCC2)cc1)c1ccccc1	Rab9 promoter act inconclusive, SMN2 splice enh inconclusive, NPC1 prom act inconclusive, FLuc modulator inconclusive
C[C@H](NS(=O)(=O)c1ccc(Cl)cc1)C(=O)OCC(=O)NC(=O)Nc1ccc2c(c1)OCCO2	ELG1 genotoxic inconclusive, SMN2 splice enh inconclusive, FLuc modulator 17µM
O=[N+]([O-])c1ccc(C(O)CSC(=S)N2CCCCC2)cc1 (configuration not stated)	NPC1 prom act 2.8µM, FLuc modulator 17µM (no result: SMN2 splice enh)
CN(C)/C=C/C(=O)c1cnc(-c2ccc(Cl)cc2)s1	Rab9 promoter act 0.501µM, ELG1 genotoxic inconclusive, SMN2 splice enh 10µM, NPC1 prom act 1µM, FLuc modulator 2.69µM
CC1=NN(c2cccc(C(=O)O)c2)C(=O)/C1=C\C=C/c1ccccc1	FLuc modulator 2.39µM
CN(C)S(=O)(=O)n1cc(/C=C(\NC(=O)c2ccccc2Cl)C(=O)NCCCn2ccnc2)c2ccccc21	FLuc modulator inconclusive
Cn1cccc1C(=O)NC(=O)COC(=O)C12CC3CC(CC(O)(C3)C1)C2	ELG1 genotoxic 9.2µM, FLuc modulator 6µM
CC1CCN(c2ccc(C(=O)NCCc3ccccc3)cn2)CC1	Rab9 promoter act inconclusive, SMN2 splice enh inconclusive, NPC1 prom act inconclusive, FLuc modulator 24µM
CCN(CC(=O)Nc1c(F)cccc1F)C(=O)CCSc1ccc(F)cc1	none (no result: SMN2 splice enh)
Cc1cc(=O)[nH]c(N/N=C/c2sccc2C)n1	SMN2 splice enh inconclusive, FLuc modulator inconclusive
Oc1ccccc1OCc1nc2ccccc2s1	ELG1 genotoxic 8.2µM, SMN2 splice enh 31.6µM, FLuc modulator 5.36µM
O=C(CSc1ncn(-c2ccccc2)n1)c1cccs1	Rab9 promoter act 1.4µM, ELG1 genotoxic inconclusive, SMN2 splice enh inconclusive, NPC1 prom act 2.8µM, FLuc modulator 7.6µM
COc1ccccc1NC(=O)COC(=O)C12CC3CC(CC(Br)(C3)C1)C2	none (no result: Rab9 promoter act, SMN2 splice enh, NPC1 prom act, FLuc modulator)
O=C(O)c1cccc(N/N=C/c2cccc3ccccc23)c1	Rab9 promoter act inconclusive, ELG1 genotoxic inconclusive, NPC1 prom act 0.1µM, FLuc modulator 0.076µM (no result: SMN2 splice enh)
CCOc1ccc(/C=C/C(=O)Nc2ccc3[nH]c(=O)[nH]c3c2)cc1	none
Cc1ccccc1Nc1nc(N)nc(COC(=O)C2CCCCC2)n1	FLuc modulator 15µM
c1cn2c(NC3CCCCC3)c(-c3ccc(SC4CCCCC4)cc3)nc2cn1	FLuc modulator inconclusive (no result: SMN2 splice enh)
O=C(O)c1ccc(NS(=O)(=O)c2cc(Cl)sc2Cl)cc1	none (no result: SMN2 splice enh)
CC1=CC2=NC(=O)/C(=C\c3ccc(-c4cccc(Cl)c4)o3)C(=N)N2O1	none
COC(=O)c1cc(OC)c(OC)cc1NC(=O)c1cc(C(C)(C)C)oc1C	none (no result: SMN2 splice enh)
CC(C)(C)c1ccc(C(=O)N2CCC(C(=O)NCc3ccco3)CC2)cc1	SMN2 splice enh 2.51µM
CCS(=O)(=O)c1ccc2oc(Nc3ccc(C(C)(C)C)cc3)nc2c1	none
COC(=O)Cc1csc(NC(=O)c2ccc3ncsc3c2)n1	Rab9 promoter act inconclusive, FLuc modulator 23.9µM (no result: SMN2 splice enh)
COc1cc(Cl)ccc1OCc1cc(C(=O)N(C)Cc2nnc(C)o2)no1	ELG1 genotoxic inconclusive, FLuc modulator inconclusive (no result: SMN2 splice enh)
S=C(Nc1ccc(Br)cc1)NC1CCCC1	Rab9 promoter act inconclusive, SMN2 splice enh 11.2µM, FLuc modulator 12µM
Cn1c(NC(=S)Nc2ccccc2)nc2ccccc21	Rab9 promoter act inconclusive, ELG1 genotoxic inconclusive, SMN2 splice enh 8.9µM, NPC1 prom act inconclusive, FLuc modulator 6.7µM
Cc1ccc2nc(Nc3ccc(C)c(C)c3)c3nncn3c2c1	FLuc modulator inconclusive (no result: SMN2 splice enh)
O=C(Cc1cccc2ccccc12)Nc1cccnc1	none
Cc1cc(C(=O)CSc2nc3ccccc3c(=O)[nH]2)c(C)n1CC1CCCO1 (configuration not stated)	Rab9 promoter act inconclusive, FLuc modulator 13µM
C/C(=N\Nc1ccccn1)c1ccc(S(=O)(=O)NCc2ccco2)cc1	FLuc modulator inconclusive
Cc1nc2ccccc2n1CCCOc1ccccc1	FLuc modulator 11µM
CCC(C)(C)c1ccc2c(c1)C(=O)c1ccccc1C2=O	Rab9 promoter act 2.8µM, ELG1 genotoxic inconclusive, SMN2 splice enh inconclusive, NPC1 prom act 1.6µM, FLuc modulator 1.7µM
FC(F)Sc1ccc(NC(=S)NC2CCCCC2)cc1	Rab9 promoter act inconclusive, ELG1 genotoxic inconclusive, SMN2 splice enh inconclusive, FLuc modulator 10.7µM
O=C(Nc1ccccc1-c1nc2ccccc2s1)c1ccc(Br)o1	none
CCOc1ccc(/C=N/NC(=O)c2ccoc2C)cc1OC	Rab9 promoter act 3.5µM, ELG1 genotoxic 18µM, NPC1 prom act inconclusive, FLuc modulator inconclusive (no result: SMN2 splice enh)
O=C(Nc1nc(-c2ccccn2)cs1)C1CCCC1	Rab9 promoter act inconclusive, FLuc modulator 24µM
Cc1csc(NC(=O)CSc2nnc(-c3ccoc3C)n2Cc2ccco2)n1	none
COc1ccc(-c2cn(-c3ccc(C)cc3)c(S(=O)(=O)CC(=O)Nc3ccccc3)n2)cc1	SMN2 splice enh 13µM, FLuc modulator inconclusive (no result: Rab9 promoter act, ELG1 genotoxic, NPC1 prom act)
Nc1ccc2c(c1)N1CCN=C1S2	none
COc1ccc(/C=N/N=C/c2ccc(OC)cc2)cc1	FLuc modulator inconclusive (no result: SMN2 splice enh)
Cc1cc(Cl)c(S(=O)(=O)Nc2ccc(Cl)cn2)cc1OCC(N)=O	none
CCCCOC(=O)Nc1ccc(S(=O)(=O)Nn2cnnc2)cc1	none
